The campaign covered roughly 5,500 compounds. About 2,000 (36%) were called active. Inconclusive results (about 18%) are left out. The list shows a part of the results. A number with no mark means an inactive call. Rule as the data show it: active = normalized growth mostly below about 0.91 (no sharp cut-off); inconclusive = no clear call, values can overlap the other calls; inactive = mostly above about 0.92.
Experiment: chemical genetic growth profiling, strain panel (AID 1159580);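 also: tested at 20 µM; growth read once vehicle control cultures reached saturation at 30 °C; 1 = growth at the plate median or of vehicle wells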
Conditions: growth OD

**Q.** For CCCCCCCCCCCC[C@H](C(=O)O)[C@@H](C)C(=O)O, which normalized growth (S. cerevisiae deletion strains, locus YJR075W, strain HOC1, stronger effect = lower value) is on record?
**A.** 1.07

**Q.** What about the normalized growth (S. cerevisiae deletion strains, locus YKL009W, strain mrt4, stronger effect = lower value) of the same molecule?
**A.** 0.946

**Q.** What about the normalized growth (S. cerevisiae deletion strains, locus YKL068W, stronger effect = lower value) of the same molecule?
**A.** 0.996

**Q.** What about the normalized growth (S. cerevisiae deletion strains, locus YKL085W, strain MDH1 (second series), stronger effect = lower value) of the same molecule?
**A.** 0.975

**Q.** And the normalized growth (S. cerevisiae deletion strains, locus YKL085W, strain MDH1, stronger effect = lower value)?
**A.** 0.975

**Q.** What about the normalized growth (S. cerevisiae deletion strains, locus YKL160W, strain elf1, stronger effect = lower value) of the same molecule?
**A.** 1

**Q.** And the normalized growth (S. cerevisiae deletion strains, locus YKL190W, strain CNB1, stronger effect = lower value)?
**A.** 0.99

**Q.** And the normalized growth (S. cerevisiae deletion strains, locus YKR001C, strain vps1, stronger effect = lower value)?
**A.** 0.982

**Q.** And the normalized growth (S. cerevisiae deletion strains, locus YKR026C, strain gcn3, stronger effect = lower value)?
**A.** 0.965

**Q.** And the normalized growth (S. cerevisiae deletion strains, locus YKR091W, strain srl3, stronger effect = lower value)?
**A.** 0.974

**Q.** And the normalized growth (S. cerevisiae deletion strains, locus YLL001W, strain dnm1, stronger effect = lower value)?
**A.** 1.01

**Q.** And the normalized growth (S. cerevisiae deletion strains, locus YLL026W, stronger effect = lower value)?
**A.** 0.987

**Q.** What about the normalized growth (S. cerevisiae deletion strains, locus YLL041C, strain sdh2, stronger effect = lower value) of the same molecule?
**A.** 0.973

**Q.** And the normalized growth (S. cerevisiae deletion strains, locus YLR027C, strain aat2, stronger effect = lower value)?
**A.** 0.992

**Q.** And the normalized growth (S. cerevisiae deletion strains, locus YLR039C, strain RIC1, stronger effect = lower value)?
**A.** 1.04

**Q.** What about the normalized growth (S. cerevisiae deletion strains, locus YLR058C, strain SHM2, stronger effect = lower value) of the same molecule?
**A.** 0.994

**Q.** And the normalized growth (S. cerevisiae deletion strains, locus YLR102C, strain apc9, stronger effect = lower value)?
**A.** 1.01

**Q.** What about the normalized growth (S. cerevisiae deletion strains, locus YLR113W, strain HOG1, stronger effect = lower value) of the same molecule?
**A.** 0.903

**Q.** And the normalized growth (S. cerevisiae deletion strains, locus YLR221C, strain rsa3, stronger effect = lower value)?
**A.** 1

**Q.** What about the normalized growth (S. cerevisiae deletion strains, locus YLR258W, strain gsy2, stronger effect = lower value) of the same molecule?
**A.** 0.979

**Q.** And the normalized growth (S. cerevisiae deletion strains, locus YLR262C, strain YPT6 (second series), stronger effect = lower value)?
**A.** 0.934

**Q.** And the normalized growth (S. cerevisiae deletion strains, locus YLR262C, strain YPT6, stronger effect = lower value)?
**A.** 1.12

**Q.** What about the normalized growth (S. cerevisiae deletion strains, locus YLR268W, strain sec22, stronger effect = lower value) of the same molecule?
**A.** 1.02

**Q.** What about the normalized growth (S. cerevisiae deletion strains, locus YLR320W, strain mms22, stronger effect = lower value) of the same molecule?
**A.** 1.01

**Q.** What about the normalized growth (S. cerevisiae deletion strains, locus YLR330W, strain CHS5, stronger effect = lower value) of the same molecule?
**A.** 0.986

**Q.** What about the normalized growth (S. cerevisiae deletion strains, locus YLR342W, strain FKS1 (second series), stronger effect = lower value) of the same molecule?
**A.** 1.02

**Q.** What about the normalized growth (S. cerevisiae deletion strains, locus YLR342W, strain FKS1, stronger effect = lower value) of the same molecule?
**A.** 0.986

**Q.** What about the normalized growth (S. cerevisiae deletion strains, locus YLR357W, strain rsc2, stronger effect = lower value) of the same molecule?
**A.** 0.994

**Q.** And the normalized growth (S. cerevisiae deletion strains, locus YLR370C, strain arc18, stronger effect = lower value)?
**A.** 0.975

**Q.** What about the normalized growth (S. cerevisiae deletion strains, locus YLR371W, strain rom2, stronger effect = lower value) of the same molecule?
**A.** 1.01

**Q.** And the normalized growth (S. cerevisiae deletion strains, locus YLR384C, strain iki3, stronger effect = lower value)?
**A.** 0.974

**Q.** What about the normalized growth (S. cerevisiae deletion strains, locus YLR418C, strain cdc73, stronger effect = lower value) of the same molecule?
**A.** 1.02

**Q.** What about the normalized growth (S. cerevisiae deletion strains, locus YML016C, strain PPZ1, stronger effect = lower value) of the same molecule?
**A.** 0.982

**Q.** And the normalized growth (S. cerevisiae deletion strains, locus YML032C, strain rad52, stronger effect = lower value)?
**A.** 1.01

**Q.** And the normalized growth (S. cerevisiae deletion strains, locus YML120C, strain ndi1, stronger effect = lower value)?
**A.** 0.991

**Q.** What about the normalized growth (S. cerevisiae deletion strains, locus YML124C, strain tub3, stronger effect = lower value) of the same molecule?
**A.** 0.998

**Q.** And the normalized growth (S. cerevisiae deletion strains, locus YMR058W, strain fet3, stronger effect = lower value)?
**A.** 0.998

**Q.** What about the normalized growth (S. cerevisiae deletion strains, locus YMR078C, strain ctf18, stronger effect = lower value) of the same molecule?
**A.** 0.995

**Q.** What about the normalized growth (S. cerevisiae deletion strains, locus YMR125W, strain sto1, stronger effect = lower value) of the same molecule?
**A.** 0.98

**Q.** What about the normalized growth (S. cerevisiae deletion strains, locus YMR129W, stronger effect = lower value) of the same molecule?
**A.** 0.971

**Q.** And the normalized growth (S. cerevisiae deletion strains, locus YMR205C, strain PFK2, stronger effect = lower value)?
**A.** 1

**Q.** What about the normalized growth (S. cerevisiae deletion strains, locus YMR223W, strain ubp8, stronger effect = lower value) of the same molecule?
**A.** 1.03

**Q.** What about the normalized growth (S. cerevisiae deletion strains, locus YMR231W, strain pep5, stronger effect = lower value) of the same molecule?
**A.** 0.927 (active)

**Q.** And the normalized growth (S. cerevisiae deletion strains, locus YMR263W, strain SAP30, stronger effect = lower value)?
**A.** 0.996

**Q.** And the normalized growth (S. cerevisiae deletion strains, locus YMR307W, strain GAS1, stronger effect = lower value)?
**A.** 1.06

**Q.** What about the normalized growth (S. cerevisiae deletion strains, locus YNL067W, strain RPL9B, stronger effect = lower value) of the same molecule?
**A.** 1.01

**Q.** And the normalized growth (S. cerevisiae deletion strains, locus YNL071W, strain lat1, stronger effect = lower value)?
**A.** 0.968

**Q.** And the normalized growth (S. cerevisiae deletion strains, locus YNL128W, strain TEP1, stronger effect = lower value)?
**A.** 1.01

**Q.** And the normalized growth (S. cerevisiae deletion strains, locus YNL153C, strain GIM3, stronger effect = lower value)?
**A.** 0.994

**Q.** What about the normalized growth (S. cerevisiae deletion strains, locus YNL183C, strain NPR1, stronger effect = lower value) of the same molecule?
**A.** 0.91

**Q.** And the normalized growth (S. cerevisiae deletion strains, locus YNL209W, strain ssb2, stronger effect = lower value)?
**A.** 0.995

**Q.** What about the normalized growth (S. cerevisiae deletion strains, locus YNL233W, strain BNI4, stronger effect = lower value) of the same molecule?
**A.** 1

**Q.** What about the normalized growth (S. cerevisiae deletion strains, locus YNL248C, strain rpa49, stronger effect = lower value) of the same molecule?
**A.** 1

**Q.** What about the normalized growth (S. cerevisiae deletion strains, locus YNL250W, strain rad50, stronger effect = lower value) of the same molecule?
**A.** 1.02

**Q.** What about the normalized growth (S. cerevisiae deletion strains, locus YNL271C, strain bni1, stronger effect = lower value) of the same molecule?
**A.** 1.01

**Q.** And the normalized growth (S. cerevisiae deletion strains, locus YNL298W, strain CLA4, stronger effect = lower value)?
**A.** 0.972

**Q.** What about the normalized growth (S. cerevisiae deletion strains, locus YNL307C, strain MCK1, stronger effect = lower value) of the same molecule?
**A.** 1.01

**Q.** And the normalized growth (S. cerevisiae deletion strains, locus YNL322C, strain KRE1 (second series), stronger effect = lower value)?
**A.** 0.968

**Q.** And the normalized growth (S. cerevisiae deletion strains, locus YNL322C, strain KRE1, stronger effect = lower value)?
**A.** 0.989

**Q.** What about the normalized growth (S. cerevisiae deletion strains, locus YNR049C, strain mso1, stronger effect = lower value) of the same molecule?
**A.** 0.979

**Q.** And the normalized growth (S. cerevisiae deletion strains, locus YNR052C, strain pop2, stronger effect = lower value)?
**A.** 1.02

**Q.** What about the normalized growth (S. cerevisiae deletion strains, locus YOL006C, strain TOP1, stronger effect = lower value) of the same molecule?
**A.** 1.04

**Q.** And the normalized growth (S. cerevisiae deletion strains, locus YOL012C, strain htz1)?
**A.** 1.2

**Q.** What about the normalized growth (S. cerevisiae deletion strains, locus YOL147C, strain pex11, stronger effect = lower value) of the same molecule?
**A.** 0.997

**Q.** And the normalized growth (S. cerevisiae deletion strains, locus YOR001W, strain rrp6, stronger effect = lower value)?
**A.** 0.984

**Q.** And the normalized growth (S. cerevisiae deletion strains, locus YOR061W, strain CKA2, stronger effect = lower value)?
**A.** 0.994

**Q.** And the normalized growth (S. cerevisiae deletion strains, locus YOR069W, strain VPS5, stronger effect = lower value)?
**A.** 0.989

**Q.** And the normalized growth (S. cerevisiae deletion strains, locus YOR070C, strain gyp1, stronger effect = lower value)?
**A.** 0.987

**Q.** And the normalized growth (S. cerevisiae deletion strains, locus YOR080W, strain dia2, stronger effect = lower value)?
**A.** 0.962

**Q.** And the normalized growth (S. cerevisiae deletion strains, locus YOR083W, strain WHI5, stronger effect = lower value)?
**A.** 1.01

**Q.** And the normalized growth (S. cerevisiae deletion strains, locus YOR106W, strain vam3, stronger effect = lower value)?
**A.** 1.02

**Q.** What about the normalized growth (S. cerevisiae deletion strains, locus YOR136W, strain idh2, stronger effect = lower value) of the same molecule?
**A.** 1.03

**Q.** What about the normalized growth (S. cerevisiae deletion strains, locus YOR144C, strain elg1, stronger effect = lower value) of the same molecule?
**A.** 1

**Q.** What about the normalized growth (S. cerevisiae deletion strains, locus YOR184W, strain ser1, stronger effect = lower value) of the same molecule?
**A.** 1.04

**Q.** What about the normalized growth (S. cerevisiae deletion strains, locus YOR231W, strain MKK1, stronger effect = lower value) of the same molecule?
**A.** 0.963

**Q.** What about the normalized growth (S. cerevisiae deletion strains, locus YOR265W, strain rbl2, stronger effect = lower value) of the same molecule?
**A.** 0.985

**Q.** And the normalized growth (S. cerevisiae deletion strains, locus YOR270C, strain vph1, stronger effect = lower value)?
**A.** 1.02

**Q.** And the normalized growth (S. cerevisiae deletion strains, locus YOR290C, strain snf2, stronger effect = lower value)?
**A.** 1

**Q.** And the normalized growth (S. cerevisiae deletion strains, locus YOR316C, strain cot1, stronger effect = lower value)?
**A.** 1.01

**Q.** What about the normalized growth (S. cerevisiae deletion strains, locus YPL051W, strain arl3, stronger effect = lower value) of the same molecule?
**A.** 0.983

**Q.** What about the normalized growth (S. cerevisiae deletion strains, locus YPL055C, strain LGE1, stronger effect = lower value) of the same molecule?
**A.** 1.03

**Q.** What about the normalized growth (S. cerevisiae deletion strains, locus YPL078C, strain atp4, stronger effect = lower value) of the same molecule?
**A.** 0.971

**Q.** And the normalized growth (S. cerevisiae deletion strains, locus YPL106C, strain sse1, stronger effect = lower value)?
**A.** 0.952

**Q.** What about the normalized growth (S. cerevisiae deletion strains, locus YPL240C, strain hsp82, stronger effect = lower value) of the same molecule?
**A.** 0.973

**Q.** What about the normalized growth (S. cerevisiae deletion strains, locus YPL241C, strain CIN2, stronger effect = lower value) of the same molecule?
**A.** 0.99

**Q.** What about the normalized growth (S. cerevisiae deletion strains, locus YPL256C, strain CLN2, stronger effect = lower value) of the same molecule?
**A.** 0.949

**Q.** What about the normalized growth (S. cerevisiae deletion strains, locus YPR119W, strain clb2, stronger effect = lower value) of the same molecule?
**A.** 0.986

**Q.** What about the normalized growth (S. cerevisiae deletion strains, locus YPR141C, strain kar3, stronger effect = lower value) of the same molecule?
**A.** 1.03

**Q.** And the normalized growth (S. cerevisiae deletion strains, locus YPR163C, strain tif3, stronger effect = lower value)?
**A.** 1.02

**Q.** And the normalized growth (S. cerevisiae deletion strains, locus YPR167C, strain met16, stronger effect = lower value)?
**A.** 1.01

**Q.** What about the normalized growth (S. cerevisiae deletion strains, strain wtn01, stronger effect = lower value) of the same molecule?
**A.** 1.01

**Q.** And the normalized growth (S. cerevisiae strains, strain wild type, stronger effect = lower value)?
**A.** 0.992

From PubChem BioAssay AID1159580 (chemical genetic matrix, 2015)
